Results on ten compounds are retold here after ChEMBL document CHEMBL3988442, “University of Dundee, Small-Polar-MMV Screening Library” (2021).

Holding throughout (parameters): scale not given: direction of the effect not stated beside the values
The target in experiment [1] is Protein translocase subunit SecA (Escherichia coli (strain K12)) (UniProt P10408). Nature of the experiment: Assay to Identify E. coli SecA ATPase Inhibitors. The experiment is classed as functional. The settings on record: 30 µM.
Sequence of Protein translocase subunit SecA (Escherichia coli (strain K12)) (P10408 whole entry): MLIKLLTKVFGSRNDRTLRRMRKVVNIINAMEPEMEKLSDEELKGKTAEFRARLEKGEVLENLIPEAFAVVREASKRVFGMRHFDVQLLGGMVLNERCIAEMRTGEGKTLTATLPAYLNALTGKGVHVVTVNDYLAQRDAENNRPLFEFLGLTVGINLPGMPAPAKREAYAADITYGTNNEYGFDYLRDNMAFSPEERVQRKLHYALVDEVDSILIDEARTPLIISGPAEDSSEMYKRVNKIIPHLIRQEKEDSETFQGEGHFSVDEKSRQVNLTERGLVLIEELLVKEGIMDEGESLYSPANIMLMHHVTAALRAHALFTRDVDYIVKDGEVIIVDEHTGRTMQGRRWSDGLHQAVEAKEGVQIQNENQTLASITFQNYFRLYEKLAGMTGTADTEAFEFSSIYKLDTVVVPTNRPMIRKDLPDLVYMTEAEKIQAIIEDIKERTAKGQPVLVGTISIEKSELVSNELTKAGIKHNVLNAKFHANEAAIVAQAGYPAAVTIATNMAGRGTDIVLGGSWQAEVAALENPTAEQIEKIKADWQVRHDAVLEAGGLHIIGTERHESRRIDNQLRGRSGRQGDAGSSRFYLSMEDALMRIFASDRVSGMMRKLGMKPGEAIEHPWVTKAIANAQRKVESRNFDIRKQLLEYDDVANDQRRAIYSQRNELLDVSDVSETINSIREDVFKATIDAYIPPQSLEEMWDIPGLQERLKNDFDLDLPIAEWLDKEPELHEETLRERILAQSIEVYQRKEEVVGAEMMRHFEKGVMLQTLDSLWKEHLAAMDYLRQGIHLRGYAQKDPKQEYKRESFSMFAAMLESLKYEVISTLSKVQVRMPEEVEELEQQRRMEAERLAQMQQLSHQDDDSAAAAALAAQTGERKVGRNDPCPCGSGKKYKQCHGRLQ
The target of experiment [2] is T1, Ubiquitin-activating enzyme e1, putative (Leishmania donovani (strain BPK282A1)) (UniProt E9BSI1).
T1 sequence (whole entry): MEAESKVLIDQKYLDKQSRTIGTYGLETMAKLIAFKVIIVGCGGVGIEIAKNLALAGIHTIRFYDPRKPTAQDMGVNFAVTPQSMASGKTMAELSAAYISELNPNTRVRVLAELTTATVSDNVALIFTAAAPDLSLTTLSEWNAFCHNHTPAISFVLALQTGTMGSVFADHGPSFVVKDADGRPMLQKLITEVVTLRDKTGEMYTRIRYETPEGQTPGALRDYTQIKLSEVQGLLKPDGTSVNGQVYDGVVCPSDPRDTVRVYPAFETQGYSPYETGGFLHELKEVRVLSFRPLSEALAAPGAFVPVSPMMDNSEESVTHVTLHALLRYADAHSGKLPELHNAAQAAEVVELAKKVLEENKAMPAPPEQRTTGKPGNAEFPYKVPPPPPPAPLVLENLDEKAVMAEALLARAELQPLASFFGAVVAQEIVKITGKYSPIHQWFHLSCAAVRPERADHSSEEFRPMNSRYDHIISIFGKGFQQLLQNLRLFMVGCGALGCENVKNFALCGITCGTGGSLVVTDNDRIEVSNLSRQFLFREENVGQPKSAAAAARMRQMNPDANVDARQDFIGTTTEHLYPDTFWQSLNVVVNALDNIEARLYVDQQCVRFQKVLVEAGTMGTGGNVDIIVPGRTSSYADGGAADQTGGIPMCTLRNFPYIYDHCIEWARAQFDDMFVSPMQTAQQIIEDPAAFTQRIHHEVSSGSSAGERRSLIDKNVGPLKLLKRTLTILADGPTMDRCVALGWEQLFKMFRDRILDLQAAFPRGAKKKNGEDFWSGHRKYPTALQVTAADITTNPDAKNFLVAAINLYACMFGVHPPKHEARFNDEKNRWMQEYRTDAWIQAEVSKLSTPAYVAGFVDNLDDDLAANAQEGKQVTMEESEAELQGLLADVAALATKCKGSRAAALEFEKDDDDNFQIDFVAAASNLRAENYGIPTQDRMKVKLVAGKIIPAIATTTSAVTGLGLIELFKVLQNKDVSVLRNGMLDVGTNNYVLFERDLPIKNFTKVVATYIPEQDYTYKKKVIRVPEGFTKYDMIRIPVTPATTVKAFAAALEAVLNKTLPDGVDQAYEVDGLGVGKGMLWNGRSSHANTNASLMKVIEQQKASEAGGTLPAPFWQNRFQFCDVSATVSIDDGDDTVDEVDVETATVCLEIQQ
In words: Leishmania donovani Ubiquitin Activating Enzyme (LdE1). The settings on record: 30 µM. It is filed as functional.

Experiment [3] deals with AMP-activated protein kinase, AMPK (Homo sapiens) (UniProt P54646+O43741+P54619+Q9UGJ0+Q9Y478+Q13131+Q9UGI9). Nature of the experiment: AMP-dependent Kinase enzyme assay. An in vitro enzyme assay that detects ADP turnover that is directly proportional to AMPK activity. This uses naive AMPK that is activated during the assay with MK-8722. The experiment is classed as functional. The settings on record: 30 µM.

The target of experiment [4] is Sialic acid-binding Ig-like lectin 9 (Homo sapiens) (UniProt Q9Y336). In words: Hs-Siglec9 ALPHAscreen SOP 20170721. The settings on record: 10 µM. For orientation: Bead proximity is the source of the signal in Alpha formats.
Sequence of Sialic acid-binding Ig-like lectin 9 (Homo sapiens) (Q9Y336 whole entry): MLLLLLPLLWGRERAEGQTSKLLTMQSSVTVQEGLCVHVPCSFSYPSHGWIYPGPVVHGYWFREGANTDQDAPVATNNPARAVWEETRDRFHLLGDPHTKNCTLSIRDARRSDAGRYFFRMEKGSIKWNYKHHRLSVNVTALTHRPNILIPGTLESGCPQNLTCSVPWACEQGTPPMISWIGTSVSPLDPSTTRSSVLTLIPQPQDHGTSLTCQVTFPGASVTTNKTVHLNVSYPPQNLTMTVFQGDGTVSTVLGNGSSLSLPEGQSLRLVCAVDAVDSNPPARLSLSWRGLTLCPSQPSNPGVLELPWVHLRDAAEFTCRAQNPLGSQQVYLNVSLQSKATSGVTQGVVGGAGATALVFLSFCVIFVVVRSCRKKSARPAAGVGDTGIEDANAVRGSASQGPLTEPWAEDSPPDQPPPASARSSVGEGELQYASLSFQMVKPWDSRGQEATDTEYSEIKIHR
Experiment [5] concerns Trypanosoma cruzi. Nature of the experiment: Trypanosoma cruzi phosphomannomutase and mannose-1-phosphate guanylyltransferase assay. The experiment is classed as functional. The note with it: 10 µM.
The target of experiment [6] is T2, Arginase-2, mitochondrial (Homo sapiens) (UniProt P78540).
T2 sequence (whole entry): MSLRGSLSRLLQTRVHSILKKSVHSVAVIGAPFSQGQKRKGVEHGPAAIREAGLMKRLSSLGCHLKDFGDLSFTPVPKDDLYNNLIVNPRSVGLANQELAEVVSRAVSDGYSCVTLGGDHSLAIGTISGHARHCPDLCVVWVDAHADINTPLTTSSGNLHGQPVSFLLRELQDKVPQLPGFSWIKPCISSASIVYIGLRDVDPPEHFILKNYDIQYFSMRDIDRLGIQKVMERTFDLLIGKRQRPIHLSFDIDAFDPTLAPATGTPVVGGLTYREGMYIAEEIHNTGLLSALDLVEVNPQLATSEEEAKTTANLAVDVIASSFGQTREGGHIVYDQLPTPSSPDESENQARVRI
Nature of the experiment: in vitro enzyme assay to detect the production of urea directly proportional to the activity of Arginase II. Note: in the data most compounds retested in dose-response had high values. The note with it: 33.3 µM. It is filed as functional.

The target in experiment [7] is T3, Proteasome subunit beta (Trypanosoma cruzi) (UniProt O96673).
T3 sequence (whole entry): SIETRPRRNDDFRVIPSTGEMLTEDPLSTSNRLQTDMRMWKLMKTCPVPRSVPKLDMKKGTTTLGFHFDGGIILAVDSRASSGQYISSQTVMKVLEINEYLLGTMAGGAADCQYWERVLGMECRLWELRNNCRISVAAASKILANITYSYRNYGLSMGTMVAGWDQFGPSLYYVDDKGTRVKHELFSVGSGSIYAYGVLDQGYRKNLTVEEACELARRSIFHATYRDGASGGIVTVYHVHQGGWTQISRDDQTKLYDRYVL
Nature of the experiment: Trypanosoma cruzi proteasome chymotrypsin-like activity (TcProtChymo) assay. Note: in the data most compounds retested in dose-response had high values. The experiment is classed as functional. The settings on record: 9.37 µM.

Experiment [8] is filed under the species Homo sapiens. Nature of the experiment: To identify inhibition of the IFN signalling (Jak-Stat) pathway via expression of an eGFP reporter gene under the control of an IFN-stimulated response element (ISRE) containing MxA promoter. It is filed as functional. The note with it: 30 µM. (In a reporter assay the amount or activity of a reporter protein is the signal.)

The target in experiment [9] is T4, Tyrosyl-tRNA synthetase, putative (Trypanosoma cruzi (strain CL Brener)) (UniProt Q4DSP6).
T4 sequence (whole entry): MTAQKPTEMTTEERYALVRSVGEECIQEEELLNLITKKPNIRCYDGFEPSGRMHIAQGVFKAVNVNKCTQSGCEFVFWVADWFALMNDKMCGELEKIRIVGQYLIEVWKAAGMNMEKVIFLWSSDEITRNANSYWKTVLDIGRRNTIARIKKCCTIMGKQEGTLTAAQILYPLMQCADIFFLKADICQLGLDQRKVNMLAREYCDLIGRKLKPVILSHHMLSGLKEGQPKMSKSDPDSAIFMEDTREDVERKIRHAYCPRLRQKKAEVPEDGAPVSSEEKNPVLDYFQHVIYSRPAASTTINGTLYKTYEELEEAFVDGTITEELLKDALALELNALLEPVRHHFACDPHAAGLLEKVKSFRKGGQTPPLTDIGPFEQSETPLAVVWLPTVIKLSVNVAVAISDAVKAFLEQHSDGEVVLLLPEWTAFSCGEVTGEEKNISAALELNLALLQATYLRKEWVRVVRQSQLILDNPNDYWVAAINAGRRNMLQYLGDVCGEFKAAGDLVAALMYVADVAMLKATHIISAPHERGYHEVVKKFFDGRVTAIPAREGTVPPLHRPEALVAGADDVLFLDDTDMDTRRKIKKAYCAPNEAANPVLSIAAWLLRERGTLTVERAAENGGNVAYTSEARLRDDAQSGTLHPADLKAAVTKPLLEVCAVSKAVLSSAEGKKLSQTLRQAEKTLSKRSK
In words: Trypanosoma cruzi tyrosyl tRNA synthetase (TcYRS) _High Tyrosine SOP. Note: in the data most compounds retested in dose-response had high values. The note with it: 30 µM. The experiment is classed as functional.

In experiment [10] the target is T4, Tyrosyl-tRNA synthetase, putative (Trypanosoma cruzi (strain CL Brener)). In words: Trypanosoma cruzi tyrosyl tRNA synthetase (TcYRS) SOP. The experiment is classed as functional. The settings on record: 30 µM.
Experiment [11] deals with Chromo domain-containing protein 1 (Saccharomyces cerevisiae (strain ATCC 204508 / S288c) (Baker's yeast)) (UniProt P32657). Nature of the experiment: ScCHD-1 Enzyme Inhibition Assay. Note: in the data most compounds retested in dose-response had high values. The experiment is classed as functional. The note with it: 30 µM.
Sequence of Chromo domain-containing protein 1 (Saccharomyces cerevisiae (strain ATCC 204508 / S288c) (Baker's yeast)) (P32657 whole entry, the tested form may be a part): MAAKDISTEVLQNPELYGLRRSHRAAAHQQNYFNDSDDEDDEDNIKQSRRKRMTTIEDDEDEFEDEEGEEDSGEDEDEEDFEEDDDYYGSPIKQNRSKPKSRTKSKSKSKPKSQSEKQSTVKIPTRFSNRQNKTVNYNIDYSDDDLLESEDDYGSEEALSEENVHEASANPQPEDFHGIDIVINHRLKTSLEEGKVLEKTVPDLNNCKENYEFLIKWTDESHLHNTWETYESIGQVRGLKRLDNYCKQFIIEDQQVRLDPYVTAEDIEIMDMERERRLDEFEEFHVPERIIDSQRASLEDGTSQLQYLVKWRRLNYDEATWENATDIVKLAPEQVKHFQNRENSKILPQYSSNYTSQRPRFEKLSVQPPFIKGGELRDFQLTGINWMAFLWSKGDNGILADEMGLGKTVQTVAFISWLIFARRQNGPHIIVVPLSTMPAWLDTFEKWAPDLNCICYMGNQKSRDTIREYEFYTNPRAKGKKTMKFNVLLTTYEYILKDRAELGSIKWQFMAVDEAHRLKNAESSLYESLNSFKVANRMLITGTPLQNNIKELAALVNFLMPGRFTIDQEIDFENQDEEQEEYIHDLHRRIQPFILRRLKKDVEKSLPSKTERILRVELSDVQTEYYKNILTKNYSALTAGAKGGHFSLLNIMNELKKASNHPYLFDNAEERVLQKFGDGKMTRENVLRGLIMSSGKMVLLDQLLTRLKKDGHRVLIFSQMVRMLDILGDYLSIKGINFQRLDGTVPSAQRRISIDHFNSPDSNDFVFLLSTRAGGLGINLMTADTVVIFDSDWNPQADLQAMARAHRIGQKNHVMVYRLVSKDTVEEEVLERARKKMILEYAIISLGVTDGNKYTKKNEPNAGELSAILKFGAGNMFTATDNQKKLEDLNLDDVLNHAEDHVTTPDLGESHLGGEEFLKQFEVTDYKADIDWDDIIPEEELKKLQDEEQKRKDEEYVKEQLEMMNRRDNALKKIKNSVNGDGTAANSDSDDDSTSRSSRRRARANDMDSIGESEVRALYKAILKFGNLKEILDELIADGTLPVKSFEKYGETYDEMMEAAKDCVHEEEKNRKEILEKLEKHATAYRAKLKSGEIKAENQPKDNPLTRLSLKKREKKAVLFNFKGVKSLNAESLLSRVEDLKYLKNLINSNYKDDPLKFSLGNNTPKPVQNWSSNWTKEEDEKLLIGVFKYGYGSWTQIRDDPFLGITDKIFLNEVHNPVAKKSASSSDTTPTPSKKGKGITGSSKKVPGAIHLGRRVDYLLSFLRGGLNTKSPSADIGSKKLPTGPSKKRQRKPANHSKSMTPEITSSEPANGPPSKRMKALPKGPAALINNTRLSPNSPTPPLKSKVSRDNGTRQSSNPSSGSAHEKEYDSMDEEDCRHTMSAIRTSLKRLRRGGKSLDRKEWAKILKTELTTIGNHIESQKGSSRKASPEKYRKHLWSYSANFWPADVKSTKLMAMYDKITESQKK

For some assays here: Results with a measured potency or affinity are listed apart.

Regarding `CN(C)C1CCN(C(=O)NCc2ccccc2Cn2cncn2)CC1`, the Percent Effect is -2.11% in experiment [1]; 10.8% in [2]; -1.1% in experiment [3]; 10.9% in [4]; 7.72% in [5]; 6.19% in experiment [6]. Also, the Percent Effect was 12.2% in experiment [7]; 18.3% in [8]; 7.94% in [9]; 17.1% in experiment [10]; -1.22% in [11].

Turning to `COc1cccc(C(=O)NS(=O)(=O)c2cccc(C#N)c2)c1OC`, the Percent Effect in experiment [1] was -5.72%; in experiment [2], 10.8%; in [3], -6.64%; in [4], 1.98%; in experiment [5], 1.58%; in [6], 2.4%. The Percent Effect in experiment [7] was -0.539%; in experiment [8] it was 0.367%; in experiment [9], 1.98%; in [10] it was 13.4%; in [11] it was 3.98%.

On to `Cc1n[nH]c(C)c1NC(=O)CN1CCn2c(nnc2C(C)C)C1`, for which the Percent Effect in experiment [1] is -0.613%; in [2] it was 2.6%; in experiment [3], 7.19%; in experiment [4] it was 2.99%; in experiment [5], 2.06%; in experiment [6], 2.74%. Besides, the Percent Effect in experiment [7] was 5.42%; in experiment [8] it was -7.56%; in experiment [9], 0%; in experiment [10], 0%; in experiment [11] it was -16.6%.

In the case of `Cc1cnn(CC2CCCCN2CC(=O)Nc2c(C)n[nH]c2C)c1` (stereo not given), the Percent Effect is -3.93% in experiment [1]; 6.33% in experiment [2]; 8.13% in experiment [3]; 0.215% in experiment [4]; -4.62% in experiment [5]; -5.81% in experiment [6]. Also, the Percent Effect in experiment [7] is 6.86%; in experiment [8], 16.1%; in [9], 1.04%; in experiment [10] it was 10.1%; in experiment [11], -14.4%.

Consider `CC(C)n1c(=O)nc2n1C(=O)N(c1ccc(F)cc1)C2`, for which the Percent Effect is -3.14% in [1]; 13.2% in experiment [2]; 0.365% in experiment [3]; 6.05% in experiment [4]; 0.682% in [5]; -2.37% in experiment [6]. Further, the Percent Effect in experiment [7] is 13.9%; in experiment [8], -9.89%; in experiment [9] it was 4.25%; in experiment [10], 7.79%; in [11], -5.52%.

As to `Cc1ccc(CN2CCn3cc(CN(C)Cc4ccco4)nc3C2)o1`, the Percent Effect in [1] was -4.77%; in experiment [2], 15.6%; in [3], -9.82%; in experiment [4], 2.5%; in [5], 7.2%; in experiment [6], -9.68%. Also, the Percent Effect in experiment [7] was 16.2%; in [8], 7.34%; in experiment [9], 4.23%; in experiment [10], 11.5%; in [11], -10.4%.

As for `O=C(c1coc(COc2cccc(F)c2)n1)N1CC[C@H](O)[C@@H](O)C1`, the Percent Effect in experiment [1] was -4.21%; in experiment [2] it was 2.7%; in experiment [3], 0.202%; in [4] it was 8.13%; in experiment [5] it was 1.93%; in experiment [6], 3.33%. Further, the Percent Effect is 10.2% in experiment [7]; 7.51% in [8]; 5.82% in [9]; 9.76% in experiment [10]; -4.67% in experiment [11].

For the compound `CN(C)C(=O)COCc1cncc2c1CCN(Cc1nccn1C)C2`, the Percent Effect in experiment [1] was -2.93%; in [2] it was 7.79%; in experiment [3] it was 3.61%; in experiment [4], 17.4%; in experiment [5], 7.18%; in experiment [6] it was -106%. The Percent Effect is 3% in [7]; 20.9% in experiment [8]; 6.45% in experiment [9]; 13.6% in experiment [10]; 0.222% in experiment [11].

Consider `CCCC(=O)N1CC[C@@H]2[C@H](CC1)N(Cc1cccnc1)CCS2(=O)=O`, for which the Percent Effect in experiment [1] is -8.11%; in [2], 5.41%; in experiment [3], 3.63%; in experiment [4], -1.04%; in experiment [5] it was -0.586%; in [6], 2.5%. In addition, the Percent Effect in experiment [7] is 6.85%; in experiment [8] it was 0.118%; in [9], 8.91%; in [10], 8.54%; in [11] it was -3.88%.

With `Cc1cc(C)c(CNC(=O)N(C)CC2CCCCO2)c(=O)[nH]1` (stereo not given), the Percent Effect in [1] was -3.05%; in [2], 7.89%; in [3] it was 2.98%; in [4] it was -2.11%; in experiment [5], -8.84%; in [6], 3.06%. Moreover, the Percent Effect in experiment [7] was 14.2%; in experiment [8] it was 30.1%; in experiment [9], 4.41%; in experiment [10], 9.76%; in [11], -2.04%.
